# According to PubChem BioAssay:
# Calls of active or inactive are those of the source. Unless noted, the rule behind the calls is not given here.
# Experiments:
# [1] = system: Wnt5a (protein binding on small-molecule microarray); assay: Wnt5a binders on small-molecule microarray, primary screen, biophysical, 635/667 nm fluorescence (AID 1142); conditions: 635 nm fluorescence, higher = more signal;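 note: fluorescence read at 667 nm with signal to noise per printed feature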
# [2] = cell viability in Huh7 cells, primary screen, cytotoxicity control for HCV replication inhibitor project, CellTiter-Glo luminescence, basal, 48 h (AID 1143); conditions: Huh7 HCV replicon, higher = more signal, called active from +8 up or from −8 down;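 note: Huh7 hepatoma cells carrying a hepatitis C replication reporter with no stimulus; test concentration not given here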
# [3] = P. aeruginosa biofilm formation inhibitors, primary screen, PAO1 strain, BacTiter-Glo luminescence, LB-PBS (AID 1144); conditions: 12 h, higher = more signal
# [4] = CREB reporter modulators without forskolin, primary screen, cell-based, PC12, CRE-LacZ reporter, unstimulated (AID 1145); conditions: no forskolin, luminescence, 4.5 h, higher = more signal, called active from +8 up or from −8 down
# [5] = CREB reporter modulators under forskolin, primary screen, cell-based, PC12, CRE-LacZ reporter, forskolin-stimulated (AID 1146); conditions: luminescence, 4.5 h, higher = more signal, called active from +8 up or from −8 down;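 note: PC12 cells with 6xCRE LacZ reporter stimulated by forskolin 10 µM; beta-galactosidase reporter signal reflecting CREB driven transcription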
# [6] = molecular target: Streptavidin (Streptomyces avidinii) (UniProt P22629); assay: streptavidin binders on small-molecule microarray, primary screen, artefact control for SMM compound annotation, biophysical, 635/667 nm fluorescence (AID 1147); conditions: streptavidin binding, higher = more signal;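 note: signal reflects streptavidin binding to arrayed compounds as a control protein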
# Chain of Streptavidin (Streptomyces avidinii) (P22629 whole entry, looked up): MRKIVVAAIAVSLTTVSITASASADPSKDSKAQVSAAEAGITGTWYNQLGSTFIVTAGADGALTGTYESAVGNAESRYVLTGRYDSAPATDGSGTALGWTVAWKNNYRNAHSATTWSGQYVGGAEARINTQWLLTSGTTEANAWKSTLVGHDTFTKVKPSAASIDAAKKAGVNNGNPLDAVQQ
# [7] = small-molecule binders of probe aInhba, primary screen, biochemical, small-molecule microarray, 635/667 nm fluorescence (AID 1148); conditions: higher = more signal;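 note: score merges 667nm spot fluorescence with signal-to-noise for antibody binding to printed compounds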
# [8] = molecular target: Torsin-1A (Homo sapiens) (UniProt O14656); assay: torsin A binders from cell lysate, primary screen, small-molecule microarray, wild-type, 635/667 nm (AID 1149); conditions: COS7 hTOR1A-WT lysate, 635 nm fluorescence, higher = more signal
# Chain of Torsin-1A (Homo sapiens) (O14656 whole entry, looked up): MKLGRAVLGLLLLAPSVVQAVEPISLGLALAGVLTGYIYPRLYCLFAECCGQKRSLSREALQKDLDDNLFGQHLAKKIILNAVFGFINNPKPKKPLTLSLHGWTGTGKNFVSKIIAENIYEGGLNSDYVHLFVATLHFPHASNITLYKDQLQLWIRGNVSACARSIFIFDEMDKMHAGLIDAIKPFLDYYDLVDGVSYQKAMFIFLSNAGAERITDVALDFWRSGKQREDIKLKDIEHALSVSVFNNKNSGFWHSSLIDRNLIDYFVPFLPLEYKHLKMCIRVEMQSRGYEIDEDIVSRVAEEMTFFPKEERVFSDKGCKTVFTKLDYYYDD
# [9] = molecular target: Torsin-1A (Homo sapiens) (UniProt O14656); assay: small-molecule binders of mutant TOR1A in lysate, primary screen, cell lysate, small-molecule microarray, COS7 lysate, 635/667 nm fluorescence (AID 1150); conditions: COS7 hTOR1A mutant lysate, 635 nm fluorescence, higher = more signal;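 note: score pools 667 nm emission and signal to noise measuring lysate protein binding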
# [10] = system: Sonic hedgehog protein (Shh); assay: small-molecule binders of Shh protein, primary screen, biochemical, small-molecule microarray, 635/667 nm fluorescence (AID 1151); conditions: small-molecule microarray binding, 635 nm fluorescence; higher = more signal;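 note: Shh protein binding to compounds spotted on small-molecule microarray slides; score combines spot fluorescence intensity with signal-to-noise across triplicate slides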
# [11] = E. coli DRC41 culture turbidity changes, primary screen, E. coli filamentation inducer project, strain DRC41, OD650, 48 h (AID 1152);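 note: E. coli MC1000 strain DRC41 lacking acrAB efflux pump and sulA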; conditions: E. coli DRC41 (acrAB sulA), higher = more signal, called active from +8 up or from −8 down
# [12] = small-molecule binders of probe aLefty1, primary screen, biochemical, small-molecule microarray, 635/667 nm fluorescence (AID 1153); conditions: higher = more signal;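 note: score merges spot fluorescence with signal-to-noise ratio from the scanned slide images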
# [13] = PSAC antagonists in infected red cells, primary screen, cell-based, P. falciparum Indochina, OD700, 1 h (AID 1154); conditions: P. falciparum Indochina infected RBC osmotic lysis, higher = more signal, called active from +8 up or from −8 down
# [14] = PSAC antagonists in infected red cells, primary screen, cell-based, P. falciparum Indochina, OD700, 2 h (AID 1155);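 note: lysis reports solute entry through the parasite surface anion channel PSAC; channel blockers reduce lysis of infected cells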; conditions: P. falciparum Indochina infected erythrocytes, osmotic lysis OD700; higher = more signal, called active from +8 up or from −8 down
# [15] = osmotic lysis modulators in infected erythrocytes, primary screen, PSAC antagonist project, cell-based, P. falciparum Indochina, OD700, 3 h (AID 1156); conditions: higher = more signal, called active from +8 up or from −8 down
# [16] = PSAC antagonists in infected red cells, primary screen, cell-based, P. falciparum Indochina, OD700, 18 h (AID 1157); conditions: P. falciparum Indochina infected erythrocytes, osmotic lysis OD700, 18 h; higher = more signal, called active from +8 up or from −8 down
# [17] = modulators of S6 phosphorylation in cells, primary screen, cell-based, A549, cytoblot, luminescence, serum-stimulated (AID 1158); conditions: A549 phospho-S6 cytoblot, 5 h, higher = more signal;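 note: serum-stimulated A549 lung adenocarcinoma cells; signal is phosphorylated S6 detected by cytoblot immunostaining with HRP secondary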
# [18] = molecular target: NADPH oxidase 2 (Homo sapiens) (UniProt P04839); assay: NOX2-dependent H2O2 signal modulators, primary screen, NOX inhibitor project, cell-based, HEK293-NOX2, PMA-stimulated, Amplex Red fluorescence (AID 1159); conditions: 45 min, higher = more signal, called active from +8 up or from −8 down; note: test concentration not given here
# Chain of NADPH oxidase 2 (Homo sapiens) (P04839 whole entry, looked up): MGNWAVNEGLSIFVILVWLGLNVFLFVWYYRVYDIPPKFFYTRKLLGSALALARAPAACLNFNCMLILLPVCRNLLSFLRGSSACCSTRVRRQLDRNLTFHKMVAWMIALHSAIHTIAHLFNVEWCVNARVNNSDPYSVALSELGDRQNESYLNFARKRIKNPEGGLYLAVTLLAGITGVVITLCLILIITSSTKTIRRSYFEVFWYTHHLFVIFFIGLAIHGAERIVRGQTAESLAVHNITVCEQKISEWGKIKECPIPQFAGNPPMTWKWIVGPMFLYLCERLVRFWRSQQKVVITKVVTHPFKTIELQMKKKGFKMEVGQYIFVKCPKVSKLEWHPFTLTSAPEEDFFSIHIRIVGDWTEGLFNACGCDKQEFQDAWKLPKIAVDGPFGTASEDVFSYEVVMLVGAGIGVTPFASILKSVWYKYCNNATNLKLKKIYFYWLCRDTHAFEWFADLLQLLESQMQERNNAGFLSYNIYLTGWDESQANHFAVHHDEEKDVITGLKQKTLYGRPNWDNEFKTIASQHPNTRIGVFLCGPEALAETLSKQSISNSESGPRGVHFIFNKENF
# [19] = molecular target: NADPH oxidase 4 (Homo sapiens) (UniProt Q9NPH5); assay: NOX4-dependent H2O2 signal modulators, primary screen, NOX inhibitor project, cell-based, HEK293-NOX4, tetracycline-induced, Amplex Red fluorescence (AID 1160); conditions: 45 min, higher = more signal, called active from +8 up or from −8 down
# Chain of NADPH oxidase 4 (Homo sapiens) (Q9NPH5 whole entry, looked up): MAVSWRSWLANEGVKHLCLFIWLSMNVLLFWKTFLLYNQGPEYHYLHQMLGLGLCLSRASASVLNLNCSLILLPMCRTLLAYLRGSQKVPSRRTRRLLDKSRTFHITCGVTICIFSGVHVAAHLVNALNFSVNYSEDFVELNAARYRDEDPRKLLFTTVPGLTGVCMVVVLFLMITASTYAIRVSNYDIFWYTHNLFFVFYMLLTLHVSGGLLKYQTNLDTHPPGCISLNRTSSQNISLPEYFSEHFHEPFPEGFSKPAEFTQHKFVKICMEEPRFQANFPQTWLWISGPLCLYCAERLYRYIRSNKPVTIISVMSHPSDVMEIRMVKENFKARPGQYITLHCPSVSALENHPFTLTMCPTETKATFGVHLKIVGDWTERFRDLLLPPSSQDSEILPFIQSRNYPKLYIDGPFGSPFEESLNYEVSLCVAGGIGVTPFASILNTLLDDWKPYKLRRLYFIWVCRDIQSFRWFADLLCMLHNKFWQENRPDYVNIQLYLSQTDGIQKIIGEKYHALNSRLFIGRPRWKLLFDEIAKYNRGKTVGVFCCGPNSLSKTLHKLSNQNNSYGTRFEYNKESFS
# [20] = molecular target: NADPH oxidase 5 (Homo sapiens) (UniProt Q96PH1); assay: NOX5-dependent H2O2 signal modulators, primary screen, NOX inhibitor project, cell-based, HEK293-NOX5, Amplex Red fluorescence (AID 1161); conditions: HEK293-NOX5, ionomycin, 45 min, higher = more signal
# Chain of NADPH oxidase 5 (Homo sapiens) (Q96PH1 whole entry, looked up): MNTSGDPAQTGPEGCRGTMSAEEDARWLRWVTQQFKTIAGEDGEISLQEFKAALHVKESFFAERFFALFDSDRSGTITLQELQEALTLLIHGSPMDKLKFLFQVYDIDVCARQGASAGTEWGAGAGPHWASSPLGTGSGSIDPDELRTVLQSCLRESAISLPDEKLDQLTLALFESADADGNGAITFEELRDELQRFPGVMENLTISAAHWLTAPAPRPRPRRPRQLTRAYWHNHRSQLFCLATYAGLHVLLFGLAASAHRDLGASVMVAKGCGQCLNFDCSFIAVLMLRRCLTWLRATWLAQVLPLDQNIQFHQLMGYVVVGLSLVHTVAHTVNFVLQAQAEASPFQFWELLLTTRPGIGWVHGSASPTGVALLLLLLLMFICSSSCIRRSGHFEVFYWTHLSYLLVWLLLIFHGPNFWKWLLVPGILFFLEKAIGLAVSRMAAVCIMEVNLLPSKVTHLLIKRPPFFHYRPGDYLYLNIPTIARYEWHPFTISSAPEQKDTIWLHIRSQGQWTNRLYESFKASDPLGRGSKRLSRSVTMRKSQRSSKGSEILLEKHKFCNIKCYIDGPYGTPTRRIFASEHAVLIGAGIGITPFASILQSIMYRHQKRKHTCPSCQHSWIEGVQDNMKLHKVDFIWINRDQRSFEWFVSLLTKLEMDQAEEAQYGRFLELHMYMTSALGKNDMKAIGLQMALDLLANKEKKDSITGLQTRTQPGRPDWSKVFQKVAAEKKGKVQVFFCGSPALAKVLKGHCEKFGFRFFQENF
SMILES,composite z-score [1],z-score [2],z-score [3],z-score [4],z-score [5],composite z-score [6],composite z-score [7],composite z-score [8],composite z-score [9],composite z-score [10],z-score [11],composite z-score [12],z-score [13],z-score [14],z-score [15],z-score [16],z-score [17],z-score [18],z-score [19],z-score [20]
COCCOC(=O)N1C(=O)[C@@]2(c3cc(C#CC4=CCCCC4)ccc31)[C@H](C(=O)Nc1nc3ccccc3s1)[C@H]1C(=O)O[C@H](c3ccccc3)[C@H](c3ccccc3)N1[C@@H]2c1ccccc1OCCO,0.697,-5.66 (inactive),-1.29 (inactive),-0.878 (inactive),-1.09 (inactive),1.19,0.973,0.0595,0.956,1.49,0.687 (inactive),1.43,2.84 (inactive),0.926 (inactive),-0.0917 (inactive),0.436 (inactive),1.93,0.102 (inactive),0.056 (inactive),-1.83
CC(=O)n1cc(C(O)C2C=CC3C(=O)N(C)C(=O)C3N2Nc2ccccc2)c2ccccc21 (stereo not given),0.19,1.08 (inactive),-0.114 (inactive),0.0569 (inactive),-0.172 (inactive),1.13,0.246,0.383,0.606,1.04,-1.39 (inactive),0.384,1.11 (inactive),0.475 (inactive),-0.372 (inactive),0.876 (inactive),-0.994,-1.57 (inactive),-3.46 (inactive),-2.78
O=C1NCC(=O)N2[C@@H]1C[C@@H](C(=O)O)[C@H]2c1cccc(OCCO)c1,2.26,-0.095 (inactive),4.41 (inactive),0.822 (inactive),-0.393 (inactive),2.8,2.16,3.24,3.69,1.63,0.0481 (inactive),3.14,2.24 (inactive),1.34 (inactive),-1.22 (inactive),0.572 (inactive),0.863,0.313 (inactive),0.281 (inactive),1.62
C=CC[C@]12N=C(c3ccc(OCCCO)cc3)O[C@H]1c1ccccc1N(Cc1ccccc1)C2=O,0.373,-3.92 (inactive),0.71 (inactive),-0.389 (inactive),-1.64 (inactive),-0.255,0.153,0.35,1.04,0.351,0.323 (inactive),0.445,28.8 (active),27.9 (active),3.64 (inactive),6.21 (inactive),-0.329,-0.89 (inactive),0.393 (inactive),-0.835
O=C1OCC=C[C@H]2OC34C=CCN(c5ccc6ccccc6c5)C(=O)[C@H]3N(CCCCCCO)C(=O)[C@@H]4[C@@H]12 (stereo not given in full),-0.565,0.165 (inactive),3.31 (inactive),0.471 (inactive),-0.0042 (inactive),-0.719,-0.018,1.62,-1.69,-0.749,-0.0903 (inactive),0.0839,3.18 (inactive),0.0422 (inactive),0.966 (inactive),0.525 (inactive),-0.482,1.36 (inactive),0.0322 (inactive),2.12
CCCN1C(=O)[C@]2(CCS(=O)(=O)c3ccccc3)N=C(c3ccc(OCCCO)cc3)O[C@@H]2c2ccccc21,0.419,-4.93 (inactive),-1.32 (inactive),-0.254 (inactive),-1.53 (inactive),1.24,0.0475,1.33,1.24,1.13,1.51 (inactive),0.497,29.3 (active),21.2 (active),1.31 (inactive),0.471 (inactive),1.42,-1.5 (inactive),-0.284 (inactive),-1.17
COc1cc2c(cc1O)C(C1CC1)N(Cc1cc3c(cc1Br)OCO3)CC2 (stereo not given),-0.481,-5.73 (inactive),-0.109 (inactive),0.245 (inactive),4.34 (inactive),-0.735,-0.179,-0.151,-0.416,-1.09,-1.46 (inactive),-0.263,9.09 (active),1.17 (inactive),0.838 (inactive),0.72 (inactive),-0.074,-6.19 (inactive),-3.97 (inactive),-4.81
C=CCNC(=O)[C@H]1[C@@H]2C(=O)O[C@@H](c3ccccc3)[C@@H](c3ccccc3)N2[C@@H](c2ccc(O)cc2)[C@]12C(=O)N(C(=O)OCCOC)c1ccc(C#CCNC(N)=O)cc12,0.415,0.621 (inactive),0.283 (inactive),0.0736 (inactive),-0.036 (inactive),-0.231,0.223,0.181,-0.0483,1.55,-0.929 (inactive),0.378,1.78 (inactive),0.441 (inactive),-0.627 (inactive),0.0898 (inactive),-0.272,1.28 (inactive),0.291 (inactive),0.383
